Assay outcomes from PubChem BioAssay.
Sampled rows, rich in hits. Any-hit rate of the full collection: about 4.6%.
tim23-1 inh – tim23-1 yeast growth inhibition; S. cerevisiae tim23-1 growth, BacTiter-Glo luminescence, 24 h; inhibition, % at 20 µM; 330,000 compounds, 1.3% hits; AID 463212;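 active means growth inhibition of the mutant yeast at or above 50%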;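 further: temperature-sensitive mutant grown at 25 °C; plate controls were DMSO-treated mutant yeast for no effect and medium wells lacking yeast for full effect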
tim10-1 inh – tim10-1 yeast growth inhibition; S. cerevisiae tim10-1 ts strain growth, BacTiter-Glo, 24 h; inhibition, % at 20 µM; 330,000 compounds, 2.2% hits; AID 463190;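 active means inhibition of at least 40%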;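 further: mutant grown at 25 °C; 0% = DMSO wells with yeast and 100% = wells holding no yeast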
NALP3 yeast inh – inhibitors of NALP3 inflammasome in yeast | Yeast reconstituted NLRP3/ASC/caspase-1, beta-gal luminescence, 24 h | inhibition, % at 10 µM | 330,000 compounds, 0.39% hits;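 active means inhibition of 50% or more; inactive means inhibition below 50%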;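 further: plate controls were induced DMSO wells for no effect and uninduced yeast grown without galactose for full effect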
TIM10 inh – inhibits growth of TIM10 yeast strain | S. cerevisiae TIM10 strain growth, BacTiter-Glo luminescence, 24 h | inhibition, % at 10 µM | 330,000 compounds, 1.4% hits | AID 463195;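 active means inhibition of 40% or more at the single tested concentration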;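 further: wild-type TIM10 isogenic control strain grown at permissive 25 °C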
SKKanGAS inh – SKKanGAS growth inhibition; S. pyogenes SKKanGAS, kanamycin growth, BacTiter-Glo, 6 h; inhibition, % at 7.5 µM; 300,000 compounds, 1.3% hits;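 active means mean replicate score, as percent of positive control median, at least 50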;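 further: strain carries kanamycin resistance gene driven by streptokinase promoter and grows in 40 µg/ml kanamycin; loss of luminescence reflects streptokinase promoter inhibition or plain growth inhibition; 0% = median of DMSO wells and 100% = positive control at its reference dose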
PfHsp90 yeast 2 – growth inhibition of yeast expressing Plasmodium Hsp90; S. cerevisiae expressing PfHsp90, BacTiter-Glo ATP, 48 h; yeast lacking PDR1 and PDR3 efflux regulators; inhibition, % at 9.4 µM; 310,000 compounds, 0.32% hits;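 active means every replicate shows inhibition above about 80%, whatever the replicate mean, limit read from the data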;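 further: 0% = DMSO neutral controls and 100% = 20 µM radicicol positive controls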
tim10-1 conf – tim10-1 yeast growth inhibition, confirmed; S. cerevisiae tim10-1 ts strain growth, BacTiter-Glo, 24 h; 7,400 compounds, 56% hits; shares compounds with tim10-1 inh; inhibition, % at 20 µM;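 active means inhibition of yeast growth at or above a set limit in either of two repeat tests at 20 µM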;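 further: tim10-1 mutant grown at permissive 25 °C to find synthetic lethal compounds; 0% = DMSO yeast wells and 100% = medium wells without yeast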
TIM10 conf – confirmation of TIM10 yeast growth inhibitors; shares compounds with TIM10 inh; S. cerevisiae tim10 strain growth, BacTiter-Glo luminescence, 24 h; inhibition, % at 10 µM; 4,600 compounds, 63% hits;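 active means inhibition of yeast growth at or above a set limit in either of two replicates at 10 µM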;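 further: this counterscreen used the strain with wild-type TIM10; 0% = yeast with DMSO and 100% = medium wells lacking yeast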
tim23-1 confirm – confirmation of tim23-1 mutant yeast growth inhibitors | shares compounds with tim23-1 inh | 4,400 compounds, 83% hits | inhibition, % at 20 µM | S. cerevisiae tim23-1 growth, BacTiter-Glo luminescence, 24 h | AID 463218;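 active means inhibition above about 39% in either of two replicate wells at 20 µM, limit read from the data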;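 further: temperature-sensitive tim23-1 mutant grown at 25 °C; 0% = DMSO wells with yeast and 100% = medium wells without yeast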
Starred values were filed as active, the others as inactive; / = no result shown.

SMILES	tim23-1 inh	tim10-1 inh	NALP3 yeast inh	TIM10 inh	SKKanGAS inh	PfHsp90 yeast 2	tim10-1 conf	TIM10 conf	tim23-1 confirm
CC(C)CNC(=O)c1cccc(NC(=O)c2ccc(Cl)c([N+](=O)[O-])c2)c1	-4	-10	13	-21	-5	40	/	/	/
Cc1cccc(C(=O)NNC(=O)c2ccccc2O)c1	1	12	25	-1	8	-9	/	/	/
COc1ccc(CNc2ccc3c(c2)ncn3-c2ccccc2OC)cc1	61*	53*	46	64*	7	-5	27	62*	71*
Nc1nc(-c2ccc(F)cc2)cs1	22	-2	13	1	-8	-11	/	/	/
COc1ccc(-c2ccc3oc(-c4ccc(OC)cc4)c(-c4ccc(OC)cc4)c3c2)cc1	-2	11	-3	-6	-5	-12	/	/	/
O=C(N/N=C/c1cc(Br)c(Br)o1)c1ccc2c(c1)OCCO2	53*	65*	34	57*	5	4	53*	59*	80*
Cc1ccc(-c2cc(-c3ccccc3[N+](=O)[O-])[nH]n2)c(O)c1	60*	52*	10	44*	4	-9	42*	31*	66*
Cc1cc(C)c2sc(NC(=O)C3=COCCO3)nc2c1	53*	45*	22	43*	-6	9	35*	31	40*
Fc1ccccc1-c1nc(-c2ccc(Cl)cc2)no1	2	5	15	17	-2	-9	/	/	/
N/C(=N\OC(=O)c1ccco1)c1ccc(Br)cc1	62*	58*	5	56*	2	-27	54*	51*	76*
O=[N+]([O-])c1ccc2[nH]c3c(c2c1)CCCC3	66*	65*	15	40	17	11	57*	/	66*
c1ccc2c(c1)OCCc1c-2[nH]c2ccccc12	61*	46*	15	20	8	-66	42*	/	58*
N#CC(C#N)=Cc1cc2ccccc2nc1N1CCCCC1	78*	53*	13	41*	11	-43	42*	13	71*
COc1ccc(NC(=O)CCC(=O)c2ccc(F)cc2)cc1	/	/	/	/	/	-11	/	/	/
C/C(=N\NC(=O)c1ccccc1NC(=O)c1ccc(Cl)cc1)c1ccncc1	95*	96*	1	96*	76*	32	97*	96*	100*
CC(C)n1ncc2c(C(=O)NCC(=O)Nc3ccccc3Br)cc(C3CC3)nc21	53*	42*	21	8	/	0	26	/	44*
CS(=O)(=O)Nc1ccccc1C(=O)NCCSc1ccc(Cl)cc1	26	5	19	10	-8	3	/	/	/
O=C(/C=C/c1ccccc1Cl)c1ccc(O)cc1	63*	40*	30	38	0	110*	29	/	59*
CC1CC(C)CN(C(=O)c2ccc(-c3ccc([N+](=O)[O-])cc3)o2)C1 (stereo not given)	63*	69*	13	56*	13	9	19	58*	46*
CC(Sc1nnc(-c2ccco2)n1C)C(=O)Nc1nccs1 (stereo not given)	7	-17	9	-12	11	9	/	/	/
Cc1cc(C)n(-c2nc(NCCO)c3c4c(sc3n2)CCCC4)n1	49	36	1	25	-4	/	/	/	/
c1csc(CSc2nc3ccccc3s2)c1	17	6	17	8	15	5	/	/	/
CCCN1C(=O)/C(=C/c2nc3ccccc3c(=O)[nH]2)c2ccccc21	52*	51*	11	42*	-7	6	36*	16	55*
C[C@H](NC(=O)c1ccccc1Cl)C(=O)OC(C(=O)Nc1cc(C(F)(F)F)ccc1Cl)c1ccccc1 (stereo not given in full)	-4	17	7	14	10	-24	/	/	/
Cc1ccc2c(c1)-c1[nH]c(=S)ncc1CS2	41	13	21	20	13	-2	/	/	/
SMILES	tim23-1 inh	tim10-1 inh	NALP3 yeast inh	TIM10 inh	SKKanGAS inh	PfHsp90 yeast 2	tim10-1 conf	TIM10 conf	tim23-1 confirm
OCCOCCn1c(C(CO)Nc2nc(-c3cccc(Br)c3)cs2)nc2ccccc21 (stereo not given)	17	1	9	0	23	/	/	/	/
CC(C)(C)C(=O)/C(=C/c1ccc(Cl)cc1)n1cncn1	52*	51*	25	37	-1	-22	35*	/	34
CC(C)(CC(=O)O)CC(=O)Nc1ccc(Cl)c(Cl)c1	15	6	12	7	1	-10	/	/	/
O=C(CCC(=O)c1cccs1)OCC(=O)c1ccccc1F	27	18	9	13	/	/	/	/	/
Cc1c(N=Cc2cc(Br)cc(Br)c2O)cccc1C(=O)O	83*	59*	28	42*	10	102*	50*	27	90*
O=C(CCC1CCCCC1)NNC(=O)c1cnccn1	-2	16	14	10	5	16	/	/	/
O=C(/C=C/c1ccccc1)CC(O)(c1ccccc1)C(F)(F)C(F)F (stereo not given)	56*	44*	38	24	12	-33	41*	/	32
COc1cccc(NC(=O)Cn2c(=O)n(C)c(=O)c3sc4c(c32)COC(C)(C)C4)c1	-5	-14	1	-5	2	30	/	/	/
C=CCOc1ccc(C(=O)/C=C2/C(=O)Nc3ccccc32)cc1	88*	84*	36	77*	7	-49	86*	90*	77*
CCOc1ccc(C(c2c(NC(=O)c3ccccc3)sc(C)c2C)N2CCN(CCO)CC2)cc1 (stereo not given)	26	29	-2	25	-3	-4	/	/	/
NC(=O)c1cc(Br)cc2c3c([nH]c12)CCCC3	76*	69*	20	56*	18	-3	58*	-8	62*
Cc1ccccc1NC(=O)/C(C#N)=C/c1ccccc1C(F)(F)F	56*	58*	18	56*	-2	-15	56*	5	58*
CCOc1cc(/C=C2\C(=O)N(c3cccc(C(F)(F)F)c3)C(=O)c3ccccc32)ccc1O	65*	42*	3	30	-5	3	34*	/	47*
Cc1ccc(-c2nnn(CC(=O)N(CC(=O)NC3CCCCC3)c3ccccc3F)n2)o1	13	2	13	4	3	-21	/	/	/
Cc1cc(C)c2c(NC(N)=S)n[nH]c2n1	-2	1	7	-15	4	/	/	/	/
